Assay results reported in PubChem BioAssay (NCI).
This is part of a sample that, as a whole, favours compounds with a hit. Of some 79,000 tested, about 15% had one in any assay. Calls of active or inactive are those of the source. No stated cut-off is given here; in the data, active means growth inhibition above about 70%; inactive means the rest.

Experiments:
[1] = NCI Yeast Anticancer Drug Screen. Data for the wt1 strain (AID 149);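 further: 0% = growth of vehicle-treated wt1 cultures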; conditions: S. cerevisiae wt1 strain (SPY 50644) growth inhibition, active compounds read high
Summary of the method: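 Readout: yeast growth inhibition, normalised to vehicle controls, in the wt1 strain exposed to test compounds.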

[2] = NCI Yeast Anticancer Drug Screen. Data for the rad50EPP+ strain (AID 151);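 further: 0% = growth of vehicle-treated control cultures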; conditions: S. cerevisiae rad50 mutant strain, active compounds read high
Summary of the method: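 Read-out is yeast growth inhibition relative to vehicle; cells used were the rad50EPP+ strain.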

[3] = NCI Yeast Anticancer Drug Screen. Data for the rad50 strain (AID 155);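 further: 0% = growth of vehicle-only cultures of the same strain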; conditions: S. cerevisiae rad50 strain growth inhibition, active compounds read high
Summary of the method: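 Compounds were tested on a yeast strain with an engineered DNA damage repair alteration; the reported value is growth inhibition normalised to vehicle treatment.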

[4] = NCI Yeast Anticancer Drug Screen. Data for the mec2-1 strain (AID 157); conditions: S. cerevisiae mec2-1 strain, active compounds read high
Summary of the method: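 Using mec2-1 yeast: add compound, measure growth, express inhibition versus vehicle-treated cultures.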

[5] = NCI Yeast Anticancer Drug Screen. Data for the rad14 strain (AID 159);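 further: 0% = growth of vehicle-treated control cultures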; conditions: S. cerevisiae rad14 strain growth inhibition, active compounds read high
Summary of the method: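 Compound-treated yeast with a defined DNA-repair lesion; growth inhibition normalised to vehicle-treated cultures.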

[6] = NCI Yeast Anticancer Drug Screen. Data for the sgs1 mgt1 strain (AID 161);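 further: 0% = growth of cultures given vehicle only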; conditions: S. cerevisiae sgs1 mgt1 strain, active compounds read high
Summary of the method: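 Compounds are added to genetically altered yeast, and growth is compared with cultures given vehicle alone to give percent inhibition.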

[7] = NCI Yeast Anticancer Drug Screen. Data for the CLN2oe strain (AID 163);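 further: 0% = growth of vehicle-only control cultures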; conditions: S. cerevisiae CLN2oe strain, active compounds read high
Summary of the method: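 Whole-cell yeast growth assay. A strain engineered for altered cell-cycle control received compound, and inhibition relative to vehicle-treated cultures was recorded.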

[8] = NCI Yeast Anticancer Drug Screen. Data for the cln2 rad14 strain (AID 165);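 further: 0% = growth equal to vehicle treated cultures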; conditions: S. cerevisiae cln2 rad14 strain, active compounds read high
Summary of the method: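 Yeast strain cln2 rad14, bearing defects in cell cycle control and DNA repair, serves as the test system; values reflect growth inhibition compared with vehicle.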

[9] = NCI Yeast Anticancer Drug Screen. Data for the bub3 strain (AID 167); conditions: S. cerevisiae bub3 mutant strain, active compounds read high
Summary of the method: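 Growth of a checkpoint-deficient yeast mutant is measured after compound exposure. Values represent inhibition relative to vehicle.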

[10] = NCI Yeast Anticancer Drug Screen. Data for the wt2 strain (AID 169);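 further: 0% = growth of vehicle-treated yeast cultures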; conditions: S. cerevisiae wt2 strain growth inhibition, active compounds read high
Summary of the method: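 Treated yeast vs. vehicle-treated yeast: growth inhibition determined.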

[11] = NCI Yeast Anticancer Drug Screen. Data for the mlh1 strain (AID 171);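 further: 0% = growth of vehicle-treated control cultures of the same strain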; conditions: S. cerevisiae mlh1 strain growth inhibition, active compounds read high
Summary of the method: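 A yeast strain with a defined genetic lesion serves as the test organism. Cultures receive compound or vehicle, and growth is measured.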

[12] = NCI Yeast Anticancer Drug Screen. Data for the sgs1 strain (AID 173);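 further: 0% = growth of vehicle-only control cultures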; conditions: S. cerevisiae sgs1 mutant, active compounds read high
Summary of the method: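 A genetically defined yeast mutant is incubated with the test compound, and its growth is compared to that of the same strain given vehicle.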

[13] = NCI Yeast Anticancer Drug Screen. Data for the rad18 strain (AID 177); conditions: S. cerevisiae rad18 mutant growth inhibition, active compounds read high
Summary of the method: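 Measured value is growth inhibition of a yeast strain bearing a DNA repair alteration, referenced to vehicle-treated cells.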

[14] = NCI Yeast Anticancer Drug Screen. Data for the mgt1 strain (AID 153); conditions: S. cerevisiae mgt1 mutant growth inhibition, active compounds read high
Summary of the method: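 Measured: inhibition of mgt1 yeast growth by compound, normalized to vehicle-treated cultures.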

[15] = NCI Yeast Anticancer Drug Screen. Data for the mlh1 rad18 strain (AID 175); conditions: S. cerevisiae mlh1 rad18 strain growth inhibition, active compounds read high
Summary of the method: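 Steps: expose repair-defective yeast to compound; measure growth; express inhibition against vehicle-treated controls.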

[16] = at 5.0 µM (retest, dose inferred, filed as 0.5)
[17] = at 50.0 µM (retest, dose inferred, filed as 5.0)

Measured: growth inhibition

CCCCC1=NNC(=O)C1
active: [3]; [17] 78% | [6]; at 50.0 µM 90% | [9]; at 50.0 µM 81.7%
inactive: [1]; at 1.2 µM 1% | [1]; at 3.7 µM 2% | [1]; at 11.0 µM 8% | [1]; at 33.0 µM 7% | [1]; at 100.0 µM 5% | [2]; at 1.2 µM -9% | [2]; at 3.7 µM -8% | [2]; at 11.0 µM -16% | [2]; at 33.0 µM -10% | [2]; at 100.0 µM -7% | [3]; at 1.2 µM 3% | [3]; at 3.7 µM -11% | [3]; [16] 45% | [3]; at 11.0 µM -6% | [3]; at 33.0 µM -11% | [3]; at 50.0 µM 3% | [3]; at 100.0 µM 9% | [4]; at 1.2 µM -7% | [4]; at 3.7 µM -5% | [4]; [16] 32% | [4]; at 11.0 µM -8% | [4]; at 33.0 µM -9% | [4]; [17] 57% | [4]; at 50.0 µM -3.3% | [4]; at 100.0 µM 5% | [5]; at 1.2 µM 6% | [5]; at 3.7 µM 11% | [5]; at 11.0 µM 9% | [5]; at 33.0 µM 13% | [5]; at 100.0 µM 18% | [6]; [16] 17% | [6]; [17] -26% | [7]; at 1.2 µM -43% | [7]; at 3.7 µM -48% | [7]; at 11.0 µM -52% | [7]; at 33.0 µM -70% | [7]; at 100.0 µM -28% | [8]; [16] 28% | [8]; [17] -56% | [8]; at 50.0 µM 52% | [9]; at 1.2 µM -4% | [9]; at 3.7 µM 0% | [9]; [16] 22% | [9]; at 11.0 µM -11% | [9]; at 33.0 µM 0% | [9]; [17] -26% | [9]; at 100.0 µM 7% | [10]; at 1.2 µM -40% | [10]; at 3.7 µM -45% | [10]; at 11.0 µM -64% | [10]; at 33.0 µM -52% | [10]; at 100.0 µM -66% | [11]; at 1.2 µM -11% | [11]; at 3.7 µM 1% | [11]; at 11.0 µM -7% | [11]; at 33.0 µM -10% | [11]; at 100.0 µM -18% | [12]; at 1.2 µM 10% | [12]; at 3.7 µM 12% | [12]; at 11.0 µM 0% | [12]; at 33.0 µM -22% | [12]; at 100.0 µM 5% | [13]; at 1.2 µM -10% | [13]; at 3.7 µM 1% | [13]; at 11.0 µM 0% | [13]; at 33.0 µM 1% | [13]; at 100.0 µM 24%

CC[C@@]1(OC(=O)CCC(=O)O)C(=O)OCc2c1cc1n(c2=O)Cc2cc3ccccc3nc2-1
inactive: [1]; at 1.2 µM 4% | [1]; at 3.7 µM -2% | [1]; at 11.0 µM 7% | [1]; at 33.0 µM 57% | [2]; at 1.2 µM 14% | [2]; at 3.7 µM 47% | [14]; at 1.2 µM -6% | [14]; at 3.7 µM -2% | [14]; at 11.0 µM 9% | [14]; at 33.0 µM 59% | [4]; at 1.2 µM 6% | [4]; at 3.7 µM 6% | [4]; [16] 11% | [4]; at 11.0 µM 66% | [5]; at 1.2 µM 14% | [5]; at 3.7 µM -2% | [5]; at 11.0 µM 31% | [5]; at 33.0 µM 69% | [7]; at 1.2 µM 10% | [7]; at 3.7 µM 21% | [7]; at 11.0 µM 33% | [8]; [16] 5% | [8]; at 50.0 µM 37.5% | [9]; at 1.2 µM -15% | [9]; at 3.7 µM -11% | [9]; [16] 16% | [9]; at 11.0 µM 4% | [9]; at 33.0 µM 62% | [9]; at 50.0 µM 64.2% | [10]; at 1.2 µM -13% | [10]; at 3.7 µM -19% | [10]; at 11.0 µM -7% | [10]; at 33.0 µM 69% | [11]; at 1.2 µM -9% | [11]; at 3.7 µM -7% | [11]; at 11.0 µM 2% | [12]; at 1.2 µM 18% | [12]; at 3.7 µM 21% | [12]; at 11.0 µM 31% | [15]; [16] 16% | [13]; at 1.2 µM 6% | [13]; at 3.7 µM 10% | [13]; at 11.0 µM 27% | [13]; at 33.0 µM 68%
active: [1]; at 100.0 µM 90% | [2]; at 11.0 µM 79% | [2]; at 33.0 µM 85% | [2]; at 100.0 µM 89% | [14]; at 100.0 µM 89% | [3]; at 1.2 µM 79% | [3]; at 3.7 µM 86% | [3]; [16] 85% | [3]; at 11.0 µM 91% | [3]; at 33.0 µM 94% | [3]; [17] 94% | [3]; at 50.0 µM 80.7% | [3]; at 100.0 µM 94% | [4]; at 33.0 µM 89% | [4]; [17] 94% | [4]; at 50.0 µM 85.9% | [4]; at 100.0 µM 94% | [5]; at 100.0 µM 89% | [7]; at 33.0 µM 73% | [7]; at 100.0 µM 87% | [8]; [17] 72% | [9]; [17] 89% | [9]; at 100.0 µM 86% | [10]; at 100.0 µM 87% | [11]; at 33.0 µM 70% | [11]; at 100.0 µM 83% | [12]; at 33.0 µM 80% | [12]; at 100.0 µM 88% | [15]; [17] 85% | [13]; at 100.0 µM 81%
